# According to PubChem BioAssay AID504467 (National Center for Advancing Translational Sciences (NCATS), 2011):
# In all, about 330,000 compounds went through this assay and about 7,700 (2.3%) were called active. Roughly 26% stayed inconclusive and do not appear here. Calls follow the shape of the dose curve; as a rule, active = well fitted inhibition curve with a large enough effect; inconclusive = small, poorly fitted or top-dose-only effect, or effect the other way; inactive = flat fitted curve, though single readings scatter. Shown is part of a subset that was picked to be rich in actives.
# Assay: qHTS screen for small molecules that inhibit ELG1-dependent DNA repair in human embryonic kidney (HEK293T) cells expressing luciferase-tagged ELG1; also: nearly all actives have a fitted effect of over 55% in size
# Conditions: HEK293T ELG1-luciferase reporter, luminescence, 16 h, DNA damage induced by 5-fluorouridine; series mostly up to 46.1 µM; activity change, negative = inhibition: at the top concentration
# Procedure, shortened: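 Quantitative HTS, concentration-response format. 2,000 cells/well co-treated with 5-fluorouridine and compound, 16 hr in 5% CO2 at 37 °C; ONE-Glo luminescence read after 30 min.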
# % is scaled to controls: 0 for no effect and ±100 for the full control effect; potency is read from the fitted curve at half-maximal effect.
Compound,"activity change, negative = inhibition",Potency
O=C1CCC/C=C/C[C@@H](CC(=O)N(CCO)Cc2ccccc2)C(=O)NC[C@H](c2ccccc2)O1,17% (inactive),
COc1cc(OC)cc(C(=O)NNC(=O)Cc2cccs2)c1,19% (inactive),
COc1ccc(C)cc1Nc1nc(-c2c(C)[nH]c3ccccc23)cs1,-10.1% (inactive),
Cc1c(NC(=O)C(C)OC(=O)c2ccccc2O)c(=O)n(-c2ccccc2)n1C (centres undefined),22.8% (inactive),
Cc1cccc(N2CCC(NCc3c(C(=O)N4CCCCC4)nc4c(C)cccn34)CC2)c1,,25.9 µM (active)
CCOc1ccc(CCNC(=O)COC(=O)c2c(OC)cccc2OC)cc1OCC,-5.36% (inactive),
O=C(CSc1nnc(-c2cccs2)n1-c1ccccc1)NCc1ccco1,-7.53% (inactive),
CC(OC(=O)CCCc1c[nH]c2ccccc12)C(=O)Nc1ccc(S(N)(=O)=O)cc1 (centres undefined),3.33% (inactive),
CC(C)CC1NC(=O)c2cc(Cl)ccc2-n2c1nc1ccccc1c2=O (centres undefined),8.05% (inactive),
CCOc1ccc(N(C)Cc2cc(=O)oc3ccc(OC)cc23)cc1,,16.4 µM (active)
CCOCC(=O)Nc1sc2c(c1C(=O)OCC)CCCC2,-28.6% (inactive),
COc1cccc(CN(C)C(=O)CC23CC4CC(CC(C4)C2)C3)c1OC,-19.8% (inactive),
CCOC(=O)CN(Cc1ccc(OC)c(OC)c1)S(=O)(=O)c1ccc(OC)cc1,3.12% (inactive),
O=C(c1ccc(Cl)c(S(=O)(=O)N2CCCCCC2)c1)N1CCN(c2ccc(O)cc2)CC1,,20.6 µM (active)
COc1cc(C2CC(=O)c3cnc(NC(C)=O)nc3C2)cc(OC)c1OC (centres undefined),12.5% (inactive),
COc1ccccc1C(CNC(=O)c1cccc(S(=O)(=O)Nc2ccc(F)cc2)c1)N(C)C (centres undefined),-1.22% (inactive),
c1ccc2c(NCC3CCCO3)nc(-c3ccncc3)nc2c1 (centres undefined),,18.4 µM (active)
Cc1ccccc1NC(=O)NCC1CCN(Cc2cccc(Cl)c2)CC1,16.6% (inactive),
Cc1c(C(=O)N2CCOCC2)[nH]c2ccc(OCc3ccccc3)cc12,,18.4 µM (active)
O=C(CNC(=O)c1ccccc1Br)NCCSc1ccc(Br)cc1,-19.1% (inactive),
O=c1cc(CN2CCN(S(=O)(=O)/C=C/c3ccccc3)CC2)c2ccc(O)cc2o1,-1.27% (inactive),
CCOc1ccc(OCC)c(NC(=O)CN(C)S(=O)(=O)c2cccc3nsnc23)c1,,16.4 µM (active)
COc1ccc2c(CC(=O)NNC(=O)c3ccccc3F)coc2c1,-10.1% (inactive),
Cc1ccc(Oc2ccc(N)cc2)cc1,18.9% (inactive),
Cn1c(SCC(=O)N2CCCCC2)nc2c(c1=O)SCC2,0.685% (inactive),

Compound,"activity change, negative = inhibition",Potency
CCN(CC(=O)NCCc1ccccc1)S(=O)(=O)c1ccc(C)cc1,-15.1% (inactive),
CCn1nc(C)c(CNC(=O)C2CCC(=O)N(Cc3cccc(F)c3)C2)c1C (centres undefined),-6.48% (inactive),
CN(C)S(=O)(=O)c1ccc(C(=O)NCC(C)(C)N2CCOCC2)cc1,-0.438% (inactive),
O=C(c1ccccc1)N1CCN(C(=O)c2cc3nc(-c4ccccc4)cc(C(F)(F)F)n3n2)CC1,,7.3 µM (active)
COc1ccccc1-n1cnc2cc(C(=O)NCC3CCCO3)ccc21 (centres undefined),11.5% (inactive),
COc1ccc(CCN(C)C(=O)C23CC4CC(CC(Cl)(C4)C2)C3)cc1OC,-13.6% (inactive),
Cc1ccc(C(=O)CN2C(=O)NC3(CCOc4ccccc43)C2=O)s1 (centres undefined),17.1% (inactive),
OC(CN=c1sc2ccccc2n1CC(O)COc1ccccc1)COc1ccccc1 (centres undefined),,20.6 µM (active)
Brc1ccc(CN2CC[C@H]3C=CCc4cccc(c43)C2)cc1,-13.4% (inactive),
CN(C)c1ccnc2sc3c(=O)n(Cc4ccccc4)cnc3c12,,4.61 µM (active)
O=C(O)c1cnn2c(C(F)(F)F)cc(-c3ccccc3)nc12,11.5% (inactive),
COc1ccc(-c2cc(C(=O)NCc3ccco3)no2)cc1OC,23.6% (inactive),
Cc1cccc(NC(=O)c2cccc(S(=O)(=O)N3CCCC3)c2)n1,-4.45% (inactive),
CC(=O)c1c(C)oc2ccc(NS(=O)(=O)c3ccc(C(=O)O)cc3)cc12,-1.04% (inactive),
CC(NC(=O)COC(=O)c1ccc2c(c1)OCO2)c1ccccc1 (centres undefined),2.17% (inactive),
COc1ccc(NS(=O)(=O)c2cc(NC(=O)C3CCCCC3)ccc2N2CCOCC2)cc1,,20.6 µM (active)
O=C(NCc1cccs1)C1CCN(S(=O)(=O)c2ccc(Cl)cc2)CC1,8.41% (inactive),
CCOc1ccccc1NC(=O)Cn1nnc(C(=O)NCc2cccs2)c1N,,inactive
CCOC(=O)c1cccc(NC(=O)C2CCN(c3ncnc4c3nc3n4CCCCC3)CC2)c1,,0.461 µM (active)
CCCCn1c(N)c(N(CCOC)C(=O)c2oc3ccc(OC)cc3c2C)c(=O)[nH]c1=O,12.6% (inactive),
COc1ccc(-c2nnc(SCC(=O)NC3CCCCC3)o2)cc1OC,1.19% (inactive),
COc1ccc(CNC(=O)COC(=O)C(CCSC)N2C(=O)c3ccccc3C2=O)cc1 (centres undefined),0% (inactive),
COC(=O)c1[nH]c2cccc(C)c2c1NC(=O)CN1CCCc2ccccc21,,18.4 µM (active)
O=C(CCc1nnc2ccc(NCc3ccco3)nn12)Nc1cc(F)ccc1F,7.8% (inactive),
CN(C)C1=NC[C@H](Cc2ccccc2)N1CCc1ccc(F)cc1,-5.08% (inactive),

Compound,"activity change, negative = inhibition",Potency
CC(=O)c1cccc(NC(=O)C2CCN(C(=O)c3ccccc3Cl)CC2)c1,-26% (inactive),
COc1ccc(NC(=O)CNC(=O)Cc2ccccc2)cc1OC,1.57% (inactive),
CCC(=O)Nc1ccc(S(=O)(=O)NCC2CCCO2)cc1 (centres undefined),-9.4% (inactive),
C=CCN1CN(S(=O)(=O)c2ccc(OC)cc2)c2nc3ccccc3nc21,4.11% (inactive),
C/C(=N\OC(=O)c1ccccc1)c1c(C)nc2cc(C)ccn12,-4.4% (inactive),
Cn1nccc1C(=O)N1CCCC(C(=O)c2ccc(Oc3ccccc3)cc2)C1 (centres undefined),-11% (inactive),
Cc1ccc(OCCNC(=O)CN2C(=O)NC3(CCCC3)C2=O)cc1,1.29% (inactive),
C=CCOC(=O)C1=C(C)NC(C)=C(C(=O)OCC=C)C1c1cccs1,-9.34% (inactive),
CC(=O)Nc1cccc(Nc2nc(-c3cccs3)nc3ccccc23)c1,,16.4 µM (active)
Cc1cccc2cc(CN(Cc3cccs3)C(c3nnnn3C3CCCC3)C(C)C)c(=O)[nH]c12 (centres undefined),,11.6 µM (active)
Cc1cccc(NC(=O)c2sc3nc4c(c(-c5ccco5)c3c2N)CCC4)c1,-2.91% (inactive),
Nc1nnc(SCC(=O)Nc2ccc3nc(SCC(=O)Nc4ccccc4)sc3c2)s1,,1.84 µM (active)
CN(C)/N=C/c1cn(-c2ccccc2)nc1-c1cccnc1,-24.6% (inactive),
CCCn1c(C2CCCN2c2nc(-c3ccc(C)cc3)cs2)nc2cc(Cl)c(N3CCCCC3)cc21 (centres undefined),-1.63% (inactive),
CCc1nnc(NC(=O)C2CCN(C(=O)c3ccccc3C)CC2)s1,-0.619% (inactive),
COC(=O)C(C)Sc1nc2c(c(=O)n(C)c(=O)n2C)n1Cc1cccc(C)c1 (centres undefined),5.21% (inactive),
Cc1cccc(NC(=O)N(Cc2cc3cc(C)cc(C)c3[nH]c2=O)CC2COCCO2)c1 (centres undefined),,11.6 µM (active)
CC(C)CCn1c(CN(C)Cc2ccccc2)nc2c1c(=O)n(C)c(=O)n2C,,20.6 µM (active)
Cn1c(-c2sc3cc(C(F)(F)F)cnc3c2-c2ccccc2)n[nH]c1=S,-13.7% (inactive),
CCCNC(=O)CCc1c(C)nc2c(c(C)nn2-c2ccc(C)cc2)c1C,-24% (inactive),
CCOc1ccccc1NC(=S)NC(=O)CCc1ccccc1,-23.7% (inactive),
CN(CC(=O)NCCc1ccc(S(N)(=O)=O)cc1)CC(=O)Nc1ccc(F)c(F)c1F,6.42% (inactive),
CC1CCCCC1NC(=O)Cn1cnc2c1c(=O)n(C)c(=O)n2C (centres undefined),9.25% (inactive),
Cc1ccc(S(=O)(=O)Nc2nc3ccccc3s2)cc1[N+](=O)[O-],0.096% (inactive),
CCCCC(CC)CNCc1cccn1CCN1CCOCC1 (centres undefined),-7.51% (inactive),

Compound,"activity change, negative = inhibition",Potency
Nc1ccc(Oc2ccc(Cl)cc2)cc1,0.524% (inactive),
CC(C)(C)c1ccc(NC(=O)NCc2ccco2)cc1,29.5% (inactive),
CC(C)C(NC(=O)c1c(F)cccc1F)C(=O)NCc1ccncc1 (centres undefined),-10.4% (inactive),
CC(=O)N1c2ccc(S(=O)(=O)N3CCCC(C(=O)NCc4ccc(Cl)cc4)C3)cc2CC1C (centres undefined),-15.6% (inactive),
COc1ccc(S(=O)(=O)N2CN(CCc3ccc(OC)c(OC)c3)c3nc4ccccc4nc32)cc1,-17.5% (inactive),
COc1cc(C(=S)NCc2ccccc2)cc(Br)c1O,-1.45% (inactive),
COCCn1cnc2c1c(=O)n(Cc1ccc(Br)cc1)c(=O)n2Cc1ccccc1,-9.32% (inactive),
Cc1ccc(C(=O)Nc2ncccc2C)cc1S(=O)(=O)N1CCOCC1,17.9% (inactive),
O=C(Nc1nc2ccc(S(=O)(=O)N3CCCC3)cc2s1)C1CCCO1 (centres undefined),-0.48% (inactive),
CCN(CC)c1ccc(NC(=O)CN2CCN(c3ccccn3)CC2)cc1,-8.23% (inactive),
Cc1c2cnn(CC(=O)NCc3ccccn3)c(=O)c2c(C)n1Cc1ccc(Cl)cc1,-19.6% (inactive),
CC(C)C[C@H]1CN=C(Nc2ccccc2)N1CC1CCCCC1,-13.2% (inactive),
Oc1ccc2ccccc2c1N=Nc1nccs1,,3.66 µM (active)
CCn1nc(C(=O)NNC(=O)C2CSC3(C)CCC(=O)N23)c2ccccc2c1=O (centres undefined),10.3% (inactive),
C=CCn1c(SCn2nnc3ccccc3c2=O)nnc1-c1ccc(Cl)cc1,21.7% (inactive),
COc1cc(NS(=O)(=O)c2ccccc2)ccc1-n1nc(C)cc1C,1.2% (inactive),
COCCN(CCOC)c1nc(N)c2c(N)nc3c(c2c1C#N)CC(=O)N3Cc1ccc(Cl)cc1,,5.17 µM (active)
Cn1cc(C(=O)c2ccc(Cl)cc2Cl)cc1C(=O)NN,0.667% (inactive),
CCc1nc2ccccc2c(C(=O)NCc2ccc(OC)cc2)c1C,-3.67% (inactive),
Cc1nc(-c2ccc(F)cc2)c(CC(=O)Nc2cccc(S(=O)(=O)N3CCOCC3)c2)s1,-9.34% (inactive),
Cc1nn(Cc2ccc(Cl)c(Cl)c2)c(C)c1NC(=O)c1cc(C2CC2)on1,,16.4 µM (active)
COc1ccc(CCNC(=O)CSc2nnc(-c3cccc(F)c3)o2)cc1OC,-0.414% (inactive),
CCCn1c(CCNc2nc(-c3ccc(OC)cc3)cs2)nc2ccccc21,-26% (inactive),
COc1cccc2c(N/N=C/c3ccco3)cc(C)nc12,17.8% (inactive),
